{"source": "PubChem BioAssay (EPA / NIEHS)", "note": "Calls of active or inactive are those of the source. Rule for the calls: active = hit-call score of the fitted dose curve at least 0.9, where 1 is the maximum; inactive = score below 0.9. Peptide text beside a SMILES is read from it."}
{"target": "Cellular tumor antigen p53 (Homo sapiens) (UniProt P04637)", "sequence (P04637 whole entry, looked up)": "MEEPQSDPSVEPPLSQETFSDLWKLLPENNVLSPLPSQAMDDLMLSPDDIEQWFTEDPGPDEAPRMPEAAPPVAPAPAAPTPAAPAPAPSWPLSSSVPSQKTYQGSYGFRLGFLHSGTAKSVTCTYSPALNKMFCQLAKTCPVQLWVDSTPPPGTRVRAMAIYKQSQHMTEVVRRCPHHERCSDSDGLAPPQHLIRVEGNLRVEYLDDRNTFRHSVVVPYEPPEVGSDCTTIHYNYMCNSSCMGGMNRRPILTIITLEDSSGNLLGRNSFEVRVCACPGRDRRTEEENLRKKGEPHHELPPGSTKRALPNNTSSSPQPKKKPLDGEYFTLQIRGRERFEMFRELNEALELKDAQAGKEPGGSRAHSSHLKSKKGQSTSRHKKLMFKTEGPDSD", "assay": "ATG_p53_CIS: Attagene CIS-FACTORIAL HepG2 Assay for human p53 Transcription Factor (AID 2282994)", "conditions": "HepG2 p53 cis-element reporter, Attagene mRNA; actives raise or lower the signal", "procedure": "ATG_CIS is a cell-based, multiplexed-readout assay that uses HepG2, a human liver cell line, with measurements taken at 24 hours after chemical dosing in a 24-well plate.ATG_p53_CIS is one of 52 assay component(s) measured or calculated from the ATG_CIS assay. It is designed to make measurements of mRNA induction, a form of inducible reporter, as detected with fluorescence intensity signals by Reverse transcription polymerase chain reaction (RT-PCR) and Capillary electrophoresis technology.Data from the assay component ATG_p53_CIS was analyzed into 1 assay endpoint. This assay endpoint, ATG_p53_CIS, was analyzed with bidirectional fitting relative to DMSO as the negative control and baseline of activity. Using a type of inducible reporter, measures of mRNA for gain or loss-of-signal activity can be used to understand the reporter gene at the transcription factor-level as they relate to the gene TP53. Furthermore, this assay endpoint can be referred to as a primary readout, because this assay has produced multiple assay endpoints where this one serves a reporter gene function. To generalize the intended target to other relatable targets, this assay endpoint is annotated to the dna binding intended target family, where the subfamily is tumor suppressor.\nHuman liver HepG2 cells are transiently transfected with multiple reporter transcription units (MRTUs) in 6-well plates using FuGene 6 reagent (Roche; 3 ml FuGene/1 mg DNA). The MRTU constructs are regulated by a cis-regulating element (promoter). […] A major difference between the CIS and TRANS system is that in CIS activities of endogenous TFs are measured, whereas the TRANS assay evaluates changes in activities of exogenous, chimeric NR-Gal4 proteins. […] At the end of 24 hour incubation, total RNA was isolated using TriZol reagent (Invitrogen). The isolated RNA is then reverse-transcribed using oligo(dT) primer and Mo-MLV reverse transcriptase (Invitrogen) with DNAse I (Ambion) treatment for 30 min. The one-tenth of the produced cDNA was amplified by PCR using Taq DNA polymerase (Invitrogen) and two reporter sequence-specific primers. The PCR products were fluorescently labeled by primer extension with 6-arboxyfluorescein (6-FAM) 5'-labeled reporter sequence-specific primer (2 min at 95 C, 20 s at 68 C and 10 min at 72 C) and these products were digested with 5U of HpaI (New England Biolabs) for 2h at 37 C. The fragments were purified using Qiaquick PCR columns (Qiagen), analyzed on an ABI 3130xL genetic analyzer (Applied Biosystems) with peak positions identified by using a set of X-rhodamine (ROX)-labeled MapMarker1000 molecular weight standards (BioVentures). The raw capillary electrophoresis data was processed using Attagraph software (Attagene)."}
{"smiles": "CC1=CC(C)C(C=O)CC1", "note": "(stereo not given)", "outcome": "inactive"}
{"smiles": "C=C(C)C(=O)OCCOC(=O)C(=C)C", "outcome": "inactive"}
{"smiles": "Oc1ccccc1Cc1ccccc1O", "AC50": "100 µM (active)"}
{"smiles": "CCCCNS(=O)(=O)c1ccc(C)cc1", "outcome": "inactive"}
{"smiles": "CCCCCCO", "outcome": "inactive"}
{"smiles": "CCCCCCCCCCCCCc1ccccc1", "outcome": "inactive"}
{"smiles": "O=C(OCc1ccccc1)c1ccc(O)cc1", "outcome": "inactive"}
{"smiles": "c1ccc(Nc2cccc3ccccc23)cc1", "AC50": "57.1 µM (active)"}
{"smiles": "CCCCCCOC(=O)CCCCC(=O)OCCCCCC", "outcome": "inactive"}
{"smiles": "CN(C)c1ccc2nc3ccc(=[N+](C)C)cc-3sc2c1", "outcome": "inactive"}
{"smiles": "COCC(=O)O", "outcome": "inactive"}
{"smiles": "C=C(C)[C@@H]1CC=C(C)CC1", "outcome": "inactive"}
{"smiles": "CCc1cccc(CC)c1", "outcome": "inactive"}
{"smiles": "CCCCOCCOC(=O)COc1ccc(Cl)cc1Cl", "outcome": "inactive"}
{"smiles": "COC(=O)c1ccccc1C", "outcome": "inactive"}
{"smiles": "Clc1cc(Cl)c(Cl)c(Cl)c1Cl", "outcome": "inactive"}
{"smiles": "CC/C=C\\CCOC(=O)c1ccccc1O", "AC50": "138 µM (active)"}
{"smiles": "O=C(OCCc1ccccc1)c1ccccc1", "outcome": "inactive"}
{"smiles": "CC(CC(C)C)=NO", "outcome": "inactive"}
{"smiles": "CC1=NN(c2ccc(S(=O)(=O)O)cc2)C(=O)C1N=Nc1ccccc1", "note": "(stereo not given)", "outcome": "inactive"}
{"smiles": "CC12CCC(CC1)C(C)(C)O2", "outcome": "inactive"}
{"smiles": "CC(=O)OC1CCCCC1", "outcome": "inactive"}
{"smiles": "CC(C)C(=O)OCCOc1ccccc1", "outcome": "inactive"}
{"smiles": "CC(CCC(=O)O)(c1ccc(O)cc1)c1ccc(O)cc1", "outcome": "inactive"}
{"smiles": "O=C(O)c1ccc2c(c1)C(=O)OC2=O", "outcome": "inactive"}
{"smiles": "O=C(O)C1CCC(C(=O)O)CC1", "note": "(stereo not given)", "outcome": "inactive"}
{"smiles": "c1ccc(-c2nc3ccccc3[nH]2)cc1", "outcome": "inactive"}
{"smiles": "CN(C)Cc1cc(CN(C)C)c(O)c(CN(C)C)c1", "outcome": "inactive"}
{"smiles": "CC(C)(C)C1CCC(=O)CC1", "outcome": "inactive"}
{"smiles": "COC(=O)[C@H](Cc1ccccc1)NC(=O)[C@@H](N)CC(=O)O", "note": "(H-Asp-Phe-OMe)", "outcome": "inactive"}
{"smiles": "Nc1ccnc(=O)[nH]1", "outcome": "inactive"}
{"smiles": "CCN1CN(CC)CN(CC)C1", "outcome": "inactive"}
{"smiles": "CC1C(C)(C)C2=C(C(=O)CCC2)C1(C)C", "note": "(stereo not given)", "outcome": "inactive"}
{"smiles": "N=C1C=CC(=C(c2ccc(N)cc2)c2ccc(N)cc2)C=C1", "AC50": "33.4 µM (active)"}
{"smiles": "C=CCCCCCCCCC=O", "outcome": "inactive"}
{"smiles": "O=C(Cl)c1c(Cl)c(Cl)c(C(=O)Cl)c(Cl)c1Cl", "outcome": "inactive"}
{"smiles": "CCCCCCCCCCCCC", "outcome": "inactive"}
{"smiles": "CC(CC=O)CC(C)(C)C", "note": "(stereo not given)", "outcome": "inactive"}
{"smiles": "CC(C)CCCCCOC(=O)CS", "outcome": "inactive"}
{"smiles": "CCC[Si](OC)(OC)OC", "outcome": "inactive"}
